# Bead autofluor: compound fluorescence in toxin protease inhibitor counterscreen | fluorescence intensity (concentration not given with the values) | compound autofluorescence counterscreen, microsphere flow cytometry; stronger effect = higher value | AID 624483 | 3.1% of 360,000 active; in the data active = fluorescence intensity above about 16000; inconclusive = no clear call, values can overlap the other calls
# PriA SSB inh: K. pneumoniae PriA-SSBct interaction inhibition; AlphaScreen SSBct-PriA binding, biotinylated peptide; inhibition, % at 33 µM; 0.6% of 430,000 active; in the data active = inhibition mostly above about 37%, no sharp cut-off; inactive = mostly below about 20%
# BoNT F protease: blocks Botulinum neurotoxin F light chain protease; 0.22% of 360,000 active; Multiplex microsphere protease cleavage assay, flow cytometry; inhibition, % at 10 µM; in the data active = inhibition above about 35%, passing the limit was not always enough; inconclusive = no clear call, values can overlap the other calls
# Anthrax LF prot: inhibitors of Bacillus anthracis lethal factor protease; AID 588501; multiplex microsphere protease cleavage assay, LF; 0.12% of 360,000 active; inhibition, % at 10 µM
# Target sequence (P15917 whole entry, looked up): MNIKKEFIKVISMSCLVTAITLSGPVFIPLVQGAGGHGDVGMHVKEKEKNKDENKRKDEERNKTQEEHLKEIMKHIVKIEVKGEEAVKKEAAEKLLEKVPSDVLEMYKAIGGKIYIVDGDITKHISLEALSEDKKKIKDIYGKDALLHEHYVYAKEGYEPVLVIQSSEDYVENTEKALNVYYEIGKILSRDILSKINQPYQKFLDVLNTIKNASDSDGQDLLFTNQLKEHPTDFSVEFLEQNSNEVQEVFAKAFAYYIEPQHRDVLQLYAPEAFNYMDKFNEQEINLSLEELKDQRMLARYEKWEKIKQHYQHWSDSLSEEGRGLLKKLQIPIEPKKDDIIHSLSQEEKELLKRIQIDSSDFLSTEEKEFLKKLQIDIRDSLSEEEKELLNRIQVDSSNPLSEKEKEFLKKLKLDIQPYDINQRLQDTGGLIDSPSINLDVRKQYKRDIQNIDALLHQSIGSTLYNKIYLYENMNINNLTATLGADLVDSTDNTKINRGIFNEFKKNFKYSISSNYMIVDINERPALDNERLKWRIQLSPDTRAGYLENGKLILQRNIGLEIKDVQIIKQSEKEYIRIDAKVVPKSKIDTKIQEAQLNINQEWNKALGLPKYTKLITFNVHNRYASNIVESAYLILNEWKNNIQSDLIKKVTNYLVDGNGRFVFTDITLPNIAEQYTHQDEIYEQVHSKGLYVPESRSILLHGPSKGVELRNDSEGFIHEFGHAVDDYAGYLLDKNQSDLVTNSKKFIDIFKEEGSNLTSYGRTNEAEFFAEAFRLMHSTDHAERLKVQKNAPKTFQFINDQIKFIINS
# MazEF act: activators of E. coli MazEF toxin-antitoxin RNase | P0AE70 | FAM/BHQ RNA-DNA oligo cleavage fluorescence, 5 h | activation, % at 20 µM | 0.32% of 350,000 active | AID 504720; in the data active = activation above about 50%
# BoNT-A LC inh2: blocks Botulinum neurotoxin A light chain protease. 0.17% of 360,000 active. inhibition, % at 10 µM. multiplex microsphere protease substrate cleavage, flow cytometry
# Numbers stand for hits; n = inactive; u = inconclusive; x = not tested or not shown; ! = not active in a repeat. Only some compounds are listed: those with a hit (about 3.3% of all), similar ones and a draw of the others. Cut-off read from the data, not from the text of the source, unless noted: active = inhibition above about 30%; inconclusive = no clear call, values can overlap the other calls; inactive = below that.
SMILES,Bead autofluor,PriA SSB inh,BoNT F protease,Anthrax LF prot,MazEF act,BoNT-A LC inh2
CO[C@@H](CNC(=O)c1ccccc1F)c1ccco1,x,n,x,x,x,x
Cc1cc(C)n(-c2ccc(C(=O)NCC(F)(F)F)nn2)n1,x,n,x,x,x,x
O=C(NCc1ccccn1)c1ccc(Cl)cc1Cl,18047,n,n,n,n,n
O=C(Nc1nnc(-c2ccncc2)s1)C1CCCO1 (configuration not stated),16579,n,n,n,n,n
COc1ccc(CCS(=O)(=O)NCC(C)(OC)c2cccc(Cl)c2)cc1 (configuration not stated),x,n,x,x,x,x
Cc1ccc(NC(=O)C2CCN(S(=O)(=O)c3ccc(F)cc3)CC2)cc1,23704,n,n,n,n,n
CC(C)(C)C(=O)OCc1cn(-c2ccc(Cl)cc2)nn1,19456,n,n,n,n,u
Cc1c2c(nc3c(C(=O)NC4CC4)cnn13)CCCC2,21129,n,n,n,n,n
O=[N+]([O-])c1ccc(N2CCN(S(=O)(=O)c3ccc(Cl)cc3)CC2)cc1NCC1CCCO1 (configuration not stated),16643,n,n,n,n,n
CC(C)OC(=O)CSc1nnc(-c2ccc(Cl)cc2)n1N,21439,n,n,n,n,n
CC(=O)c1ccc(NC(=O)C(C)Sc2nnnn2C)cc1 (configuration not stated),23749,n,n,n,n,n
COc1ccc(-n2cc3c(-c4cccc(Br)c4)nnc(C)c3n2)cc1,48432,n,n,n,52,n
CCCc1ccc(-c2cc(C(=O)NN3CCOCC3)c3ccccc3n2)cc1,23255,n,n,n,n,n
Nc1cc(-c2ccc(Cl)cc2)no1,x,n,x,x,x,x
COc1ccc(C2N(c3ccccc3)C(=O)C2(F)F)cc1OC (configuration not stated),n,n,n,n,n,n
C=CCn1cc(C(=O)NCCCOCC)c(=O)c2cc(S(=O)(=O)N(CC)CC)ccc21,23558,n,n,n,n,n
CC(C)Cc1cc(C(=O)N2N=C(C(F)F)CC2(O)C(F)F)c2ccccc2n1 (configuration not stated),22633,n,n,n,n,n
CCN(CC)CCN(C(=O)c1cccc(N2C(=O)CCC2=O)c1)c1nc2ccc(OC)cc2s1,x,n,x,x,x,x
CCN1CCCc2cc(CCNC(=O)c3ccc(C(F)(F)F)cc3)ccc21,x,n,x,x,x,x
CCSc1nnc(NC(=O)C(C)(C(F)(F)F)C(F)(F)F)s1,16389,n,n,n,n,n
Oc1ccc(COC2CCCCC2)c2cccnc12,x,108.0,x,x,x,x
Cc1nc(-c2ccccc2F)sc1CNC(=O)C(C)n1nc(-c2ccco2)ccc1=O (configuration not stated),x,n,x,x,x,x
CN1CCN(C(=O)c2ccc3ccccc3c2)CC1,23924,n,n,n,n,n
O=C(NCCS(=O)(=O)N1CCN(c2ncccn2)CC1)c1ccc(=O)[nH]c1,x,n,x,x,x,x
O=C(Nc1ccc(N2CCOCC2)nc1)c1ccc(Cl)cc1,22714,n,n,n,n,n
SMILES,Bead autofluor,PriA SSB inh,BoNT F protease,Anthrax LF prot,MazEF act,BoNT-A LC inh2
COCCNS(=O)(=O)c1ccc2c(c1)C(=O)c1cc(S(=O)(=O)NCCOC)ccc1-2,16158,n,n,n,n,n
CC(C)(C)C(=O)NC(=C(Cl)Cl)P(=O)(O)O,24171,n,n,n,n,n
CCCCC(C(=O)NCCC(C)C)N(CCCN1CCOCC1)C(=O)c1snc(C(N)=O)c1N (configuration not stated),20769,n,n,n,n,n
O=C(O)CSc1cccc2cccnc12,n,65!,n,n,n,n
COc1cccc(N=Cc2c(O)n(-c3cccc(C)n3)c(=O)c3ccccc23)c1,n,n,n,n,n,n
Cc1ccc(-n2c(SCC(=O)N3CCCc4ccccc43)nnc2-c2cccnc2)c(C)c1,26671,n,n,n,n,n
O=S(=O)(c1ccc(Cl)c(Cl)c1)N1CCc2nc3ccccc3n2CC1,17740,n,n,n,n,n
CC(/C=C/c1ccco1)=N\NC(=O)c1cc(C)[nH]n1,23188,x,n,n,n,u
CC(=O)Nn1cc2c(c1-c1ccccc1)c(=O)n(C)c(=O)n2C,24616,n,n,n,n,n
CCOc1ccc(-n2c(=O)cc(N3CCN(c4ccccc4)CC3)[nH]c2=O)cc1,21972,n,n,n,n,n
CCSc1nnc(NC(=O)C(C)C)s1,n,n,n,n,n,n
COc1ccc(Nc2cc(C)c3ccccc3n2)cc1,n,n,n,n,n,n
N#CCSc1nc2ccccc2c(=O)n1CC1CCCC1,n,n,n,n,n,n
C/C(=N\NS(=O)(=O)c1ccc([N+](=O)[O-])cc1)c1c[nH]c2ccccc12,n,x,n,n,52,n
Cc1ccc(N(CC(=O)NCC2CCCO2)S(=O)(=O)c2ccc(Cl)cc2)cc1C (configuration not stated),n,n,n,n,n,n
O=C(NCCCc1ccccc1)c1sccc1S(=O)(=O)N1CCN(c2ccccc2)CC1,x,n,x,x,x,x
COc1nn(C)cc1C(=O)NC[C@H](OC)c1ccc(Cl)s1,x,n,x,x,x,x

# Screening data deposited in PubChem BioAssay by several laboratories.
